Screening results (PubChem BioAssay)
This is a sample that favours compounds with a hit; in the whole collection about 7.5% have one here.
NPC1 prom act: activates the NPC1 promoter; Huh7 NPC1 promoter luciferase reporter, 24 h; Potency, µM (top dose mostly 9.22 µM), inactives show at the highest dose activation, usual class: activators; 320,000 tested, 2.4% active; AID 485313; further: % of control where 0% means no effect; nearly all actives have a fitted effect of over 60% in size
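Quantitative HTS used a cell-based reporter: Huh7 cells stably bearing the NPC1 promoter upstream of luciferase were treated with compounds for 24 h, and promoter activation was read as luminescence.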
ELG1 genotoxic: genotoxicity induction in ELG1-luciferase HEK293T cells. Potency, µM (doses to about 46 µM), for inactives: at the highest dose activity change, positive = activation, actives largely listed as activators. HEK293T ELG1-luciferase reporter, luminescence, 16 h. 330,000 tested, 1.3% active. AID 504466; further: % of control where 0% means no effect; nearly all actives have a fitted effect of over 60% in size
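ELG1-luciferase HEK293T cells, 2,000/well; compound pinned in; 16 hr, 37 °C, 5% CO2; ONE-Glo, 30 min RT; luminescence on CCD imager.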
SMN2 splice up: increases expression of the SMN2 splice variant; 210,000 tested, 2.8% active; Potency, µM (highest dose often 46.1 µM), inactives show at the top dose activity change, positive = activation, usual class: activators; HEK293 SMN2-luciferase splicing reporter, luminescence, 30-36 h; further: % of control where 0% means no effect; nearly all actives have a fitted effect of over 55% in size
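HEK293 cells carry an SMN2 […]–luciferase reporter in which exon 7 inclusion puts luciferase in frame. Cells were plated 10-12 h before compound addition, then incubated 30-36 h at 37C. ONE-Glo luminescence was read; sodium butyrate at 4.5 mM final served as control.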
FLuc counter: counter-screen for miR-21 project: firefly luciferase inhibitors or activators. purified FLuc, Km substrates, luminescence inhibition. 360,000 tested, 6.9% active. P08659. Potency, µM (titrated, usually from 57.5 µM), without a hit: top-dose activity change, negative = inhibition, most hits filed as inhibitors;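 further: plate controls were vehicle for no effect and reference inhibitor for full effect; nearly all actives have a fitted effect of over 55% in size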
Target sequence (P08659 whole entry, looked up): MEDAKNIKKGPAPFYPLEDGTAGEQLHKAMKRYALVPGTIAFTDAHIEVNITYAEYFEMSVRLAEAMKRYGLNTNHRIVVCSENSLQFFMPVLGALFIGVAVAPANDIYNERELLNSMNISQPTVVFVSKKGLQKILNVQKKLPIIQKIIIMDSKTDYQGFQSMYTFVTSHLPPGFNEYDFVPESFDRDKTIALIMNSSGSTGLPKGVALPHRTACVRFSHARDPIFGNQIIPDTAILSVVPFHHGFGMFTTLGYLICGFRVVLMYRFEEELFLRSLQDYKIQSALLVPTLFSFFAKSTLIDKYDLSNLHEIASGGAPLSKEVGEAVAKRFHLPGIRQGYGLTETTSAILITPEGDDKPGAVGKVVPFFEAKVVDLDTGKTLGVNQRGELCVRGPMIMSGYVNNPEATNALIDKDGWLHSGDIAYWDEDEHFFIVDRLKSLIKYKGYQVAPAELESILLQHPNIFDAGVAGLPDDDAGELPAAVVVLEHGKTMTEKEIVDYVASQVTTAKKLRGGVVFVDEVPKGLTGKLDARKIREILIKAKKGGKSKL
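Purified P. pyralis luciferase (10nM final) with 10uM D-luciferin and 10uM ATP (Km levels) in 50mM Tris acetate pH 7.5, 10mM Mg acetate, 0.01% Tween-20, 0.05% BSA; qHTS 6-point titration, ~60 µM downward; luminescence read.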
Rab9 prom act: Rab9 promoter activation | Huh7 Rab9 promoter-luciferase reporter, luminescence, 24 h | 320,000 tested, 2.8% active | Potency, µM (top dose mostly 9.22 µM), inactives show at the top dose activation, negative = inhibition, actives largely listed as activators; further: % of control where 0% means no effect; nearly all actives have a fitted effect of over 60% in size
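Huh7 reporter line, Rab9 promoter upstream of luciferase. Compound exposure 24 h at 37 °C in reduced-serum medium with 10% FBS. Read-out: luminescence.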
Luc counter: counter-screen: inhibitors of Kinase-Glo firefly luciferase | Q27757 | Kinase-Glo luciferase, ATP luminescence, 8 min | Potency, µM (top dose mostly 38.3 µM), without a hit: at the highest dose activity change, negative = inhibition, most hits filed as inhibitors | 200,000 tested, 0.28% active; further: on the % scale 0 is the no-effect control and ±100 the full control effect; nearly all actives have a fitted effect of over 60% in size
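Compounds were added to a substrate mix at pH 7.2 (50 mM imidazole, 10 uM ATP, within the enzyme's linear range), followed by Kinase-Glo detection reagent; luminescence was measured after 8 minutes at ambient temperature.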
Starred values were filed as active, the others as inactive; ? = inconclusive; / = no result shown. The call rests on the fitted dose curve; in most records, active means well fitted curve in the direction sought with a large enough effect; inconclusive means small, poorly fitted or top-dose-only effect, or another doubt; inactive means no such curve, though single readings can be large; an effect the other way counts as inactive or inconclusive. Potency means the concentration at half of the fitted maximal effect.

SMILES | NPC1 prom act | ELG1 genotoxic | SMN2 splice up | FLuc counter | Rab9 prom act | Luc counter
CC(=O)N(OCc1ccccc1)[C@@H]1c2cc(C#N)ccc2OC(C)(C)[C@H]1O | / | / | -15% | / | / | -2%
O=C(O)CCc1ccc(-c2ccc(Br)cc2)o1 | 11% | 4% | 5% | 15µM* | 5% | -1%
CCOc1ccc(N=c2scc(-c3ccccc3)n2CCO)cc1 | 18% | 16% | ? | 15µM* | 8% | 1%
COc1cccc(-c2cc(C(=O)Nc3ccc4c(c3)OCCO4)c3ccccc3n2)c1 | -3% | 0% | -7% | ? | -2% | 2%
COc1ccc(C(=O)Nc2nnc(SCC(=O)NC3CCCC3)s2)c(OC)c1 | 0.1µM* | 2.9µM* | / | 0.54µM* | 0.1µM* | /
CC(=O)c1ccc(NC(=O)NC2CCCCCCC2)cc1 | 1.6µM* | 8.2µM* | / | 12µM* | 1.8µM* | /
C=CCn1c(SCC(=O)Nc2nccs2)nnc1-c1ccco1 | -2% | 0% | -7% | 5% | 0% | -1%
CCOC(=O)Cc1csc2nc(-c3ccccc3)nn12 | -3% | 0% | / | -15% | 0% | /
Cc1ccccc1NC(=O)CSc1nc2c(c(=O)n(C)c(=O)n2C)n1Cc1ccccc1F | / | / | -1% | -1% | / | /
Cc1ccc(CNC(=O)c2sc3nc(-c4ccc(F)cc4)ccc3c2N)cc1 | / | / | 5% | -7% | / | /
COc1ccccc1NC(=O)Nc1cccc(C(=O)O)c1 | ? | 1% | -14% | 12µM* | ? | -6%
O=C(O)c1ccc(-c2ccc(/C=c3/sc4nc5ccccc5n4c3=O)o2)cc1Cl | 5% | 0% | / | 19µM* | 12% | /
CCOc1ccccc1C1C(C(=O)Nc2ccccc2)=C(C)Nc2c(C(=O)Nc3ccc(F)cc3)cnn21 (stereo not drawn) | / | / | 11% | -2% | / | /
C/C(=N\NC(=O)C1COc2ccccc2O1)c1ccccn1 (stereo not drawn) | -12% | 12µM* | -76% | -11% | -25% | -2%
COc1ccc(C(=O)NCC(=O)OCC(=O)Nc2cccc(S(=O)(=O)N3CCCC3)c2)cc1 | -3% | -1% | / | 12µM* | -9% | /
O=C(Nc1nc2cc3c(cc2s1)OCCO3)c1ccc(N2C(=O)CCC2=O)cc1 | ? | 5% | / | ? | 12% | /
O=C(CSc1nnc(NC(=O)c2ccco2)s1)Nc1ccccc1 | 13% | 15% | ? | 21µM* | 1% | -3%
Cc1c(C(=O)Nc2ccc3c(c2)OCCO3)sc2ncnc(N3CCCCC3C)c12 (stereo not drawn) | -2% | -11% | / | 11µM* | -1% | /
Cc1cc(C)nc(Nc2n[nH]c(-c3ccc(N)cc3)n2)n1 | 1.6µM* | 7.3µM* | ? | 9.5µM* | 3.5µM* | -7%
Cc1ccc(NC(=O)CCSc2nnnn2-c2ccc3c(c2)OCO3)cc1C | -10% | -5% | -34% | 2% | -4% | 2%
Brc1ccc(/C=C/C=N/Nc2nc3ccccc3s2)cc1 | ? | 2% | -18% | 9.5µM* | / | -3%
O=C(NCCc1ccccc1)c1ccc2c(c1)CCN2S(=O)(=O)c1ccccc1 | / | / | 1% | 3% | / | /
Cc1ccc(C(=O)O)cc1NC(=S)NC(=O)c1ccc(-c2ccccc2)cc1 | ? | ? | / | 1.5µM* | ? | 0%
O=C(N/N=C/C=C/c1ccc2c(c1)OCO2)C(O)c1ccccc1 (stereo not drawn) | -3% | 6% | / | ? | 0% | /
COc1cccc(N=C2SC(CC(=O)Nc3ccccc3)C(=O)N2Cc2ccccn2)c1 (stereo not drawn) | -7% | -6% | -3% | -10% | 2% | 0%
O=C(/C=C/c1ccco1)Nc1ccc(-c2nc3ccccc3[nH]2)cc1 | -23% | 17% | 3.5µM* | 0% | -38% | 2%
COCCN(CCOC)c1ncnc2c1cnn2-c1ccccc1 | 5% | 6% | / | -15% | 16% | /
COc1ccc(C(=O)Nc2cccc(NC(=O)c3cccs3)c2)cc1OC | 5% | -6% | / | 11µM* | 8% | /
